According to PubChem BioAssay (NCATS):
Inconclusive results are not listed. Activity calls are given as the source filed them. Calls follow the shape of the full dose curve.

How the values were obtained:
[1] = Primary qHTS for inhibitors of SARS-S pseudo-typed particle cell entry (AID 1479145); also: nearly all actives have a fitted effect of over 45% in size; as to activity change, negative = inhibition: series mostly up to about 57 µM
[2] = Primary qHTS for Huh7 cytotoxicity: counterscreen for inhibitors of MERS-S pseudotyped particle cell entry (AID 1479147)
[3] = Primary qHTS for inhibitors of MERS-S pseudo-typed particle cell entry (AID 1479149); also: nearly all actives have a fitted effect of over 60% in size; as to activity change, negative = inhibition: series mostly up to about 57 µM
[4] = Primary qHTS for Vero E6 cytotoxicity: counterscreen for inhibitors of SARS-S pseudo-typed particle cell entry (AID 1479150)
% is scaled to controls: 0 for no effect and ±100 for the full control effect.

COC(=O)N/N=C/c1c[n+]([O-])c2ccccc2[n+]1[O-]
inactive: Potency [1] | Potency [2] | Potency [3] | Potency [4]

O=C(CO)[C@@H](O)[C@H](O)[C@@H](O)CO
inactive: Potency [1] | Potency [2] | Potency [3] | Potency [4]

CCCC(=O)OCOC(=O)C1=C(C)NC(C)=C(C(=O)OC)C1c1cccc(Cl)c1Cl (configuration not stated)
inactive: Potency [1] | Potency [2] | Potency [3] | Potency [4]

CCO/C([O-])=N/c1c[n+](N2CCOCC2)no1
inactive: Potency [1] | Potency [2] | Potency [3] | Potency [4]

Cc1cc(C)nc(NS(=O)(=O)c2ccc(N)cc2)n1
inactive: Potency [1] | Potency [2] | Potency [3] | Potency [4]

CC1CCN(CCCC(=O)c2ccc(F)cc2)CC1
inactive: Potency [1] | Potency [2] | Potency [3] | Potency [4]

CO/N=C(\C(=O)N[C@@H]1C(=O)N2C(C(=O)O)=C(C[N+]3(C)CCCC3)CS[C@H]12)c1csc(N)n1
inactive: Potency [1] | Potency [2] | Potency [3] | Potency [4]

O=C(Oc1ccccc1)c1ccccc1O
inactive: Potency [1] | Potency [2] | Potency [3] | Potency [4]

CN[C@@H]1CCc2[nH]c3ccc(C(N)=O)cc3c2C1
inactive: Potency [1] | Potency [2] | Potency [3] | Potency [4]

CC(=O)N=c1sc(S(N)(=O)=O)nn1C
inactive: Potency [1] | Potency [2] | Potency [3] | Potency [4]

OC[C@H]1O[C@H](O[C@]2(CCl)O[C@H](CCl)[C@@H](O)[C@@H]2O)[C@H](O)[C@@H](O)[C@H]1Cl
inactive: Potency [1] | Potency [2] | Potency [3] | Potency [4]

C[C@](N)(Cc1ccc(O)cc1)C(=O)O
inactive: activity change, negative = inhibition [1] -0.396% [at 5.34 µM] | outcome [2] inactive [at 5.34 µM] | outcome [3] inactive [at 5.34 µM] | activity change, negative = cytotoxicity [4] -24.5% [at 5.34 µM]

Oc1ccc(OCc2ccccc2)cc1
inactive: Potency [1] | Potency [2] | Potency [3] | Potency [4]

CCCCCC[C@@H](CCC)C(=O)O
inactive: Potency [1] | Potency [2] | Potency [3] | Potency [4]

NCCCCCC(=O)O
inactive: Potency [1] | Potency [2] | Potency [3] | Potency [4]

O=c1cc[nH]c(=O)[nH]1
inactive: Potency [1] | Potency [2] | Potency [3] | Potency [4]

CN1[C@@H]2CC(OC(=O)[C@H](CO)c3ccccc3)C[C@H]1[C@@H]1O[C@@H]12 (some centres not stated)
inactive: Potency [1] | Potency [2] | Potency [3] | Potency [4]

CC(=O)CC/C=C(\C)CC/C=C(\C)CC/C=C(\C)CCC=C(C)C
inactive: Potency [1] | Potency [2] | Potency [3] | Potency [4]

O=C(CS(=O)Cc1ccco1)NC/C=C\COc1cc(CN2CCCCC2)ccn1 (configuration not stated)
inactive: Potency [1] | Potency [2] | Potency [3] | Potency [4]

CN1CCN(CC(=O)N2c3ccccc3C(=O)Nc3cccnc32)CC1
inactive: activity change, negative = inhibition [1] -4.78% [at 5.34 µM] | activity change, negative = cytotoxicity [2] 1.37% [at 5.34 µM] | outcome [3] inactive [at 5.34 µM] | outcome [4] inactive [at 5.34 µM]

Nc1nc(=O)n([C@@H]2CS[C@H](CO)O2)cc1F
inactive: Potency [1] | Potency [2] | Potency [3] | Potency [4]

Cn1c(=O)c2[nH]c(Br)nc2n(C)c1=O
inactive: Potency [1] | Potency [2] | Potency [3] | Potency [4]

CCCCCCCCCCCCCCCCO
inactive: Potency [1] | Potency [2] | Potency [3] | Potency [4]

CC1(C)O[C@@H]2C[C@H]3[C@@H]4CCC5=CC(=O)C=C[C@]5(C)[C@@H]4[C@@H](O)C[C@]3(C)[C@]2(C(=O)CO)O1
inactive: Potency [1] | Potency [2] | Potency [3] | Potency [4]

COc1ccccc1OCC(O)CO (configuration not stated)
inactive: Potency [1] | Potency [2] | Potency [3] | Potency [4]

CO[C@@]1(NC(=O)CSC[C@@H](N)C(=O)O)C(=O)N2C(C(=O)O)=C(CSc3nnnn3C)CS[C@@H]21
inactive: Potency [1] | Potency [2] | Potency [3] | Potency [4]

CCc1cccc(CC)c1NC(=O)CN(CC(=O)O)CC(=O)O
inactive: Potency [1] | Potency [2] | Potency [3] | Potency [4]

CNC[C@H](O)[C@@H](O)[C@H](O)[C@H](O)CO
inactive: Potency [1] | Potency [2] | Potency [3] | Potency [4]

CCCNC(C)C(=O)Nc1ccccc1C (configuration not stated)
inactive: Potency [1] | Potency [2] | Potency [3] | Potency [4]

CC(C(=O)O)c1ccc(/C=C2\CCCCC2=O)cc1 (configuration not stated)
inactive: Potency [1] | Potency [2] | Potency [3] | Potency [4]

Cc1ccsc1/C=C/C1=NCCCN1C
inactive: Potency [1] | Potency [2] | Potency [3] | Potency [4]

CCN1CCN(C(=O)N[C@@H](C(=O)N[C@@H]2C(=O)N3[C@@H]2SC(C)(C)[C@H]3C(=O)O)c2ccccc2)C(=O)C1=O
inactive: Potency [1] | Potency [2] | Potency [3] | Potency [4]

CC(C)(C)C(=O)Oc1ccc(S(=O)(=O)Nc2ccccc2C(=O)NCC(=O)O)cc1
inactive: Potency [1] | Potency [2] | Potency [3] | Potency [4]
